Most compounds without a hit are left out; they make up all but 21% or so of the library.
Pf growth 96h – Primary qHTS for delayed death inhibitors of the malarial parasite plastid, 96 hour incubation; Potency, µM (titrated, usually from 28.7 µM), for inactives: at the highest dose activity change, negative = inhibition, most hits filed as inhibitors; AID 504834, 2011; hit rate 6.9% among 320,000; P. falciparum luciferase reporter growth, 96 h; also: potency is read from the fitted curve at half-maximal effect; % is scaled to controls: 0 for no effect and ±100 for the full control effect
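Two parasite generations (96 h, 37 C, 5% CO2) of compound exposure in infected erythrocytes (0.05% parasitemia, 2% hematocrit). Luciferase-reporter P. falciparum; decreased luminescence indicates inhibited growth, aimed at apicoplast-acting delayed death.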
Shiga toxin inh – A qHTS for Small Molecule Inhibitors of Shiga Toxin; AID 2315, 2010; inhibition, % at 38.7 µM; hit rate 9.2% among 290,000; Vero cells, Shiga toxin protein synthesis inhibition reporter; in the data active = inhibition mostly above about 28%, no sharp cut-off; inactive = mostly below about 43%; also: 0% is about no effect
Pf growth 48h – Primary qHTS for delayed death inhibitors of the malarial parasite plastid, 48 hour incubation. P. falciparum luciferase growth in erythrocytes, 48 h. Potency, µM (top dose mostly 28.7 µM), for inactives: top-dose activity change, negative = inhibition, actives largely listed as inhibitors. hit rate 5.9% among 310,000. AID 504832, 2011; also: potency is read from the fitted curve at half-maximal effect; % is scaled to controls: 0 for no effect and ±100 for the full control effect
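Luciferase-expressing parasites in RBCs, 2% Hct / 0.1% parasitemia final; RPMI 1640 + 0.5% Albumax; 37 C, 5% CO2, one generation; luminescence read-out, lower signal = inhibition.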
FBPA Giardia inh – qHTS Assay for Inhibitors of Fructose-1,6-bisphosphate Aldolase from Giardia Lamblia; AID 2451, 2010; hit rate 0.71% among 290,000; A8B2U2; Potency, µM (doses to about 59.6 µM), for inactives: at the top dose activity, negative = inhibition, hits mostly inhibitors; purified Giardia FBPA; also: potency is read from the fitted curve at half-maximal effect; % is scaled to controls: 0 for no effect and ±100 for the full control effect; nearly all actives have a fitted effect of over 55% in size
Target sequence (A8B2U2 whole entry, looked up): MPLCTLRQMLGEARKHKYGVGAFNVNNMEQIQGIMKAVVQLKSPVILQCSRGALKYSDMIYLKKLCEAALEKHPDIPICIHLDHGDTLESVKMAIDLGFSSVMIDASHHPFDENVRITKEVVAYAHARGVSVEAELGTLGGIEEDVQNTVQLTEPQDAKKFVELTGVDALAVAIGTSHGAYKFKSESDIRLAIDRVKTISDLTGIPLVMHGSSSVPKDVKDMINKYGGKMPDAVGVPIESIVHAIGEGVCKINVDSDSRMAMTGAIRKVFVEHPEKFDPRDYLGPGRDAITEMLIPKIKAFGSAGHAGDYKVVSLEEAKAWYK
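Giardia FBPA (40 nM reagent) was preincubated 10 min at RT with compound (up to 57.5 uM final), then substrate plus GAPDH/TPI/NAD/arsenate coupling system with diaphorase/resazurin was added; resorufin fluorescence (525/598 nm) was read after 20 min.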
CHX counter – Cycloheximide Counterscreen for Small Molecule Inhibitors of Shiga Toxin; cell reporter, cycloheximide protein synthesis inhibition counterscreen; max response, %; hit rate 12% among 300,000; AID 2314, 2010; in the data active = max response mostly above about 13%, no sharp cut-off; inactive = mostly below about 14%; also: read at 38.3 µM for the half of the compounds with a filed dose; 0% is about no effect
NS1 inh – qHTS Assay for Inhibitors of Influenza NS1 Protein Function. Potency, µM (doses to about 46.1 µM), inactives show at the highest dose activity, positive = more growth. hit rate 0.4% among 270,000. AID 2326, 2010; calls by dose curve; also: potency is read from the fitted curve at half-maximal effect; actives are rising curves; nearly all actives have a fitted effect of over 50% in size
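Growth recovery, yeast-based: influenza A NS1 expressed in S. cerevisiae causes slow growth, and suppressors are detected by OD600. The parent strain without NS1 is used as positive control.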
Active calls of the source: *; ? = inconclusive; nt = not tested or not shown. Unless noted, calls follow the shape of the dose curve; as a rule, active = well fitted curve in the direction sought with a large enough effect; inconclusive = small, poorly fitted or top-dose-only effect, or another doubt; inactive = no such curve, though single readings can be large; an effect the other way counts as inactive or inconclusive.

SMILES	Pf growth 96h	Shiga toxin inh	Pf growth 48h	FBPA Giardia inh	CHX counter	NS1 inh
COc1ccccc1NC(=O)c1sc2nc3n(c(=O)c2c1C)CCC3	?	-7	22%	10%	-2	1%
Cc1ccc(C(=O)CCC2CCCC2=O)cc1 (centres undefined)	87%	53*	97%	-1%	50*	-2%
CCCc1cc(=O)oc2c3c(cc(OCC(=O)NCCN4CCOCC4)c12)OC(C)(C)CC3	9.3µM*	-6	?	24%	-3	-3%
Cc1ccc(C(=O)Nc2ccc(N3CCCC3)cc2)cc1	154%	69*	288%	-5%	26*	nt
CN(C)Cc1nnnn1-c1cccc(-n2nnnc2CN(C)C)c1	36%	1	24%	6%	-1	-3%
CN1CC(c2ccc(C#N)cc2)C2(COc3ccccc3C2=O)C12C(=O)Nc1ccccc12 (centres undefined)	?	-5	?	-11%	-2	5%
CC(NC(=O)c1ccc([N+](=O)[O-])o1)C12CC3CC(CC(C3)C1)C2 (centres undefined)	29%	45*	6.6µM*	9%	35*	-76%
CC[C@@]1(c2ccccc2OC)ON(c2ccccc2C(F)(F)F)C1=O	?	nt	0.59µM*	nt	nt	nt
COc1ccc(/C=C/C(=O)OCC(=O)c2c[nH]c3ccccc23)cc1	2%	nt	3%	nt	nt	nt
COc1ccc(NC(=O)Nc2ccccn2)cc1OC	167%	62*	56%	-1%	34*	-34%
Cc1ccsc1C1Nc2ccccc2C(=O)N1O (centres undefined)	?	47*	-15%	-30%	20*	0%
O=S(=O)(Nc1cccc(S(=O)(=O)N2CCOCC2)c1)c1cccs1	?	-3	23%	-3%	-3	4%
CO/N=C/C(c1ncc(C(F)(F)F)cc1Cl)S(=O)(=O)c1ccccc1 (centres undefined)	9.3µM*	12	10µM*	-7%	-1	1%
CN(C)c1ccc(-c2cc(NCc3ccccc3)ncn2)cc1	nt	nt	nt	-12%	nt	nt
Cc1cc(C)cc(N=c2c([N+](=O)[O-])nn(-c3cccc(Cl)c3)n2O)c1	3.7µM*	-8	nt	0%	-4	-3%
O=C(NC(=S)Nc1cc(C(F)(F)F)ccc1N1CCOCC1)c1ccco1	?	-6	?	-15%	-2	3%
N#Cc1cccc(NC(=O)c2cncn2-c2ccccc2)c1	15%	-10	2%	4%	-8	30%
COc1ccc(C)cc1NC(=O)c1ccc(S(=O)(=O)N2CCOCC2)cc1	-29%	-5	-8%	0%	2	-2%
CCc1cc(C(=O)OC)c(NC(=O)CN2CCN(C(=O)c3ccco3)CC2)s1	?	-7	1.7µM*	nt	-1	5%
O=C(NC(C(=O)c1ccccc1)N1CCCCCC1)c1ccco1 (centres undefined)	?	-9	6%	-9%	-4	5%
CCOC(=O)C1CCCN(C(=O)CCCn2c(=O)c3cccn3c3cccnc32)C1 (centres undefined)	?	-9	25%	nt	2	-4%
Cc1ccc(-n2nnnc2SCC(=O)NCC2(N3CCOCC3)CCCCC2)c(C)c1	?	nt	13µM*	nt	nt	nt
O=C(O)CCN(CC(=O)c1ccc(Cl)cc1)S(=O)(=O)c1ccc([N+](=O)[O-])cc1	32%	nt	36%	nt	nt	nt
Cc1ccc(S(=O)(=O)N2CCCCCC2)cc1C(=O)NCc1ccccn1	19%	-9	-2%	14%	-4	6%
O=S(=O)(Oc1ccc(C(=S)N2CCOCC2)cc1)c1ccc(Cl)cc1	?	10	2%	6%	-1	-33%
SMILES	Pf growth 96h	Shiga toxin inh	Pf growth 48h	FBPA Giardia inh	CHX counter	NS1 inh
COc1ccc(-c2cc3c(=O)n(CC(=O)NCCCN4CCC(Cc5ccccc5)CC4)ncn3n2)cc1	-24%	45*	-46%	nt	23*	-14%
COc1cc(C)cc2oc(=O)c(CC(=O)N3CCN(C(=O)C4COc5ccccc5O4)CC3)c(C)c12 (centres undefined)	1%	2	?	5%	-10	1%
O=C(CSc1ccc(Cl)cc1)c1ccco1	?	65*	17%	?	42	?
COc1ccc(C)cc1N(C(=O)c1ccccc1)c1nc2ccccc2s1	13µM*	-2	12µM*	-10%	0	7%
O=c1c2c3c(sc2n(CCN2CCOCC2)c(=O)n1Cc1ccco1)CCCCC3	2.6µM*	-2	?	-12%	3	?
O=C(NC(C(=O)c1ccccc1)N1CCOCC1)c1ccccc1 (centres undefined)	10µM*	31	66%	10%	16*	15%
CCCC1(C)Nc2ccccc2-c2nc3ccccc3n21 (centres undefined)	2.1µM*	81*	?	-1%	53*	-59%
CC(C)c1nc2cc(C(=O)N(C)C3CCOCC3)ccc2o1	73%	42*	33%	nt	37*	-2%
CCC(CC)c1nnc(NC(=O)CCc2ccccc2OC)s1	16%	-12	8%	2%	-4	10%
Oc1cc(-c2ccncc2)cc2cccnc12	5.2µM*	nt	?	nt	nt	nt
O=S(=O)(Nc1ccc2c(c1)OCO2)c1ccc(F)c(F)c1	-19%	nt	3%	nt	nt	nt
C=CCn1cccc(C(=O)Nc2ccc(N(C)C)cc2)c1=O	118%	90*	101%	12%	39*	-7%
CCn1c(NC(=S)Nc2ccccc2)nc2ccccc21	3.3µM*	53*	?	7%	29*	-16%
COc1ccc(-n2nc3ccccc3n2)cc1	100%	53	117%	0%	24*	-86%
COCc1ccc(C(=O)N2CCCCC2C(=O)Nc2ccc(-n3nc(C)cc3C)cc2)o1 (centres undefined)	12µM*	-2	-11%	nt	1	4%
CCCn1c(C)nc2c(NCCO)nc(C)nc21	nt	nt	nt	0%	nt	nt
C=CCNC(=O)CN(Cc1ccccc1)S(=O)(=O)c1ccccc1	?	-12	-25%	-2%	-2	11%
N#Cc1ccc(CS(=O)(=O)c2ccccc2)cc1	nt	nt	nt	0%	nt	nt
